Measurements taken from PubChem BioAssay.
“And” between values parts separate entries of the source, which are not always exact repeats. Equal entries are not always repeated.

Assay: viability loss with induced miR-34 in A549 – imaging, A549 dox-inducible miR-34, nuclei and caspase counts, primary screen (AID 1347080); further: test concentration not given here
Details: A549 miR-34 inducible, Hoechst nuclei count, 48 h; measured here: total cells without miR-34 induction
In the case of COC(=O)CCC[C@H](O)[C@H](O)CO, the cell count is reported as 5040.
Work on O=C(Cc1ccccc1Nc1c(Cl)cccc1Cl)Oc1ccc(-c2cc(=S)ss2)cc1 yielded a cell count of 6570.
Work on CCCCCCCC/C=C\CCCCCCCCCCCC(N)=O yielded a cell count of 5820.
In the case of O=S(=O)(NO)c1ccccc1, the cell count is reported as 5060.
In the case of CCCc1oc(CCC(=O)O)c(C(=O)O)c1C, the cell count is reported as 5840.
CCCCC[C@](C)(O)/C=C/[C@@H]1[C@@H](C/C=C\CCCC(=O)O)[C@@H](O)C[C@H]1O showed a cell count of 5570.
For CCCC[C@H](C)C[C@H](O)/C=C/[C@@H]1[C@@H](CCCCCCC(=O)O)[C@@H](O)C[C@H]1O, the cell count was 5900.
With CCCCC/C=C\C/C=C\C/C=C\C/C=C\CCCC(=O)OCC(O)CO (stereo not given) the cell count was 5380.
In the case of CCCCCCCCCC(=O)N[C@@H](Cc1c[nH]c2ccccc12)C(=O)N[C@@H](CC(N)=O)C(=O)N[C@@H](CC(=O)O)C(=O)N[C@@H]1C(=O)NCC(=O)N[C@@H](CCCN)C(=O)N[C@@H](CC(=O)O)C(=O)N[C@H](C)C(=O)N[C@@H](CC(=O)O)C(=O)NCC(=O)N[C@H](CO)C(=O)NC([C@@H](C)CC(=O)O)C(=O)N[C@@H](CC(=O)c2ccccc2N)C(=O)OC1C (stereo not given in full), the cell count is reported as 8980.
With CCCCCCOC(=O)[C@@]1(O)CC2OC1(C)n1c3ccccc3c3c4c(c5c6ccccc6n2c5c31)C(=O)NC4 (stereo not given in full) the cell count was 6430.
With CCCC[C@H](CCC(=O)O)NC(=O)CCCCCCc1ccccc1 the cell count was 6570.
Compound C/C(O)=C1\C(=O)[C@@H]2[C@H]3c4c[nH]c5cccc(c45)C[C@H]3C(C)(C)N2C1=O has a cell count of 2100.
Work on O=C(O)CCC/C=C/C[C@@H]1[C@@H](CC[C@@H](O)CCc2ccccc2)[C@H](O)C[C@@H]1O yielded a cell count of 6060.
In the case of CC(C)=CCC/C(C)=C/CC/C(C)=C/CC[C@]1(C)CCc2cc(O)c(C)c(C)c2O1, the cell count is reported as 5480.
N#Cc1cc2c(OCC(O)CN3CCN(C(c4ccccc4)c4ccccc4)CC3)cccc2[nH]1 (stereo not given) gave a cell count of 1550.
CCCCC[C@H](O)/C=C/[C@H]1[C@H](O)CC(=O)[C@@H]1C/C=C\CCCC(=O)NCCO gave a cell count of 5420.
For CCNC1=N[C@@H]2[C@@H](O)[C@H](O)[C@@H](CO)O[C@@H]2S1, the cell count was 6640.
Work on CCCCC[C@H](O)/C=C/[C@H]1[C@H](O)CC(=O)[C@H]1C/C=C\CCCC(=O)O yielded a cell count of 5910.
In the case of CO[C@H]1CC(O[C@@H]2/C(C)=C/C[C@@H]3C[C@@H](C[C@]4(C=C[C@H](C)[C@@H](C5CCCCC5)O4)O3)OC(=O)[C@@H]3C=C(C)[C@@H](O)[C@H]4OC/C(=C\C=C\[C@@H]2C)[C@]43O)O[C@@H](C)C1O[C@H]1C[C@H](OC)[C@@H](O)[C@H](C)O1 (stereo not given in full), the cell count is reported as 576.
Compound O=C(O)CCC/C=C\C[C@H]1C(=O)C=C[C@@H]1/C=C/[C@@H](O)COc1ccccc1 has a cell count of 6260.
CCCCC[C@H](O)/C=C/[C@H]1C(=O)C[C@H](O)[C@@H]1CCCCCCC(=O)O gave a cell count of 5320.
Compound CCCCCCCCCC(=O)CC(=O)N[C@H]1CCOC1=O has a cell count of 6660.
For CN(C)CCCCCCOc1ccc(-n2ccnc2)cc1, the cell count was 5240 and 6330.
For CCCCC/C=C\C/C=C\CCCCCCCC(=O)OC[C@H](O)CO, the cell count was 6430.
CCCCCC/C=C\CCCC(=O)CC(=O)N[C@H]1CCOC1=O showed a cell count of 5940.
CCCCC[C@H](O)CC[C@@H]1[C@@H](C/C=C\CCCC(=O)O)[C@@H](O)C[C@H]1O gave a cell count of 6610.
C[C@H](N)C(=O)CCCCCC(=O)O showed a cell count of 5890.
Work on CC(C)=CCC/C(C)=C/CC/C(C)=C/CSc1ccccc1C(N)=O yielded a cell count of 5780.
Cc1nc(-c2ccc(C(F)(F)F)cc2)sc1C(=O)NCc1ccc(OC(C)(C)C(=O)O)cc1 gave a cell count of 5520.
In the case of CCCCC[C@H](O)/C=C/[C@H]1C=CC(=O)[C@H]1CCCCCCC(=O)O, the cell count is reported as 5760.
CCCCCCCCCCCCCCCC(=O)NC(CO)CO showed a cell count of 5440.
CCCCCCCCCCCCCCCCOC[C@H](COP(=O)([O-])OCC[N+](C)(C)C)OC(=O)CCCCCCCC(=O)O gave a cell count of 5340.
CCCCC[C@H](O)/C=C/[C@H]1C2COC(C2)[C@@H]1C/C=C/CCCC(=O)O (stereo not given in full) showed a cell count of 6410.
CCCCCCCCCCCCCCCC(=O)OCC gave a cell count of 5950.
O=C(O)CCCCCC[C@@H]1C(=O)NC(=O)N1CCC(O)C1CCCCC1 (stereo not given in full) gave a cell count of 5460.
O=C1C(c2ccccc2)N(c2ccc(Br)cc2)C(=O)N1c1ccc(Br)cc1 (stereo not given) showed a cell count of 6370.
Compound CCCCC[C@H](O)/C=C/[C@H]1CC[C@@H](O)[C@@H]1CCCCCCC(=O)O has a cell count of 6900.
Compound CCCCC[C@H](O)/C=C/[C@@H]1[C@@H](CCCCC(CC(=O)O)OC)[C@@H](O)C[C@H]1O (stereo not given in full) has a cell count of 6470.
CCCCCCCCCCCCCCP(=O)(O)O showed a cell count of 5470.
Compound CCCCCCCCCCCSCC(=O)O has a cell count of 5890.
